Experimental data reported in PubChem BioAssay (NCI).
The panel holds about 83,000 compounds, 20% with a hit somewhere; the sample as a whole holds those more often.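 For each line, cells grew in 96-well plates with the test compound present at a single concentration for 48 hours.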 Active and inactive are the calls of the source.

test system: BT-549 breast; assay: NCI-60 one-dose screen, 48 h (100 = growth as untreated, 0 = no growth, -100 = all killed); details: 10 µM unless noted
Description: Growth inhibition of the BT-549 human tumor cell line is measured as a screen for anti-cancer activity. Cells are grown in 96 well plates and exposed to the test compound for 48 hours. Compounds are tested at a single concentration, which is 10^-5 M for most compounds. The reported endpoint is percent growth (GI% or GIPRCNT), where numbers from 0 - 100% represent growth inhibition, and numbers from -100% - 0 represent cell death. For example, a value of 40 represents 60% growth inhibition. A value of 0 means no net growth occurred over the course of the experiment. A value of -40 indicates 40% of cells at the beginning of the experiment died by the end of the experiment. A value of -100 means all cells are dead at the end of the experiment.
NCI-60 Human Tumor Cell Lines Screen was performed using the standard one-dose NCI protocol, which is described in more detail at https://dtp.cancer.gov/discovery_development/nci-60/default.htm.
Compounds with GIPRCNT values below 10 were considered active. Activity score was based on GIPRCNT using the following formula: […]
Score is 0 for GIPRCNT values of 100 or above, 50 for GIPRCNT values of 0, and 100 for GIPRCNT values of -100.

Structure (SMILES) | growth
O=C(NC1CCN(Cc2ccccc2)CC1)c1cc(-c2cccnc2)nc2ccc(Cl)cc12 | 75.5% (inactive)
O=c1c(N=Nc2nccs2)c(-c2ccccc2)[nH]n1-c1nc(-c2ccccc2)cs1 | 19% (inactive)
O=C(CCC(=O)N(CCO)CCO)N(CCO)CCO | 93.5% (inactive)
C=CCNCCC#N | 105% (inactive)
COc1cc2ncnc(-n3ncc4cc(NC(=O)Nc5ccc(Cl)c(Cl)c5)ccc43)c2cc1OC | -26.9% (active)
O=C(Nc1ccc(Cl)c(Cl)c1)O/N=C\c1c(Cl)ccc([N+](=O)[O-])c1Cl | -6.07% (active)
CC(=O)Nc1nc(C)c(C(=O)N/N=C/c2cccs2)s1 | 120% (inactive)
COC(=O)C(C)[C@H]1CC[C@@H]2[C@]1(C)CC=C1[C@]23C=C[C@]2(C[C@@H](OC(C)=O)CC[C@]12C)C(C(=O)OC)C3C(=O)OC (stereo not given in full) | 101% (inactive)
CC(C)OC(=O)[C@H](C)N[P@@](=O)(OC[C@@]1(C)O[C@@H](n2cc(F)c(N)nc2=O)C[C@@H]1O[P@](=O)(N[C@@H](C)C(=O)OC(C)C)Oc1ccccc1)Oc1ccccc1 | 75.9% (inactive)
O=C(Oc1ccccc1)c1ccccc1Cl | 96.8% (inactive)
COC(=O)c1cc(=O)nc(N/N=C/c2ccccc2O)s1 | 94.7% (inactive)
CC(Br)c1nc2ccccc2cc1C(N)=O (stereo not given) | 112% (inactive)
O=C(NC(=S)NNC(=S)NNc1ccccc1)c1ccccc1 | 49.5% (inactive)
CCc1c(C)c2ccc(OCC(=O)N=Nc3c(O)[nH]c4ccccc34)c(C)c2oc1=O | 11.3% (inactive)
COC(=O)c1ccc2[nH]c(O)c(C(=Nc3ccc(N(C)C(=O)CN4CCN(C)CC4)cc3)c3cccc(OC)c3)c2c1 | 11.2% (inactive)
CCC(CCCN1C(=O)c2ccccc2C1=O)Nc1cc(OC)cc2c(C)ccnc12 (stereo not given) | 78.7% (inactive)
COC(=O)[C@H](Cc1cn(C)cn1)NC(=O)[C@H](Cc1c[nH]c2ccccc12)NC(=O)Nc1cc(C(F)(F)F)cc(C(F)(F)F)c1 | -88.6% [100 µM] (active)
Cc1ccc(NC(=O)CCl)cc1Cl | 76.7% (inactive)
COc1ccc(-c2nc(N)n(C(=S)Nc3ccccc3)n2)cc1 | 102% (inactive)
O=C(OCC1CC2(Cl)C(Cl)=C(Cl)C1(Cl)C2(Cl)Cl)C1C(C(=O)OCC2CC3(Cl)C(Cl)=C(Cl)C2(Cl)C3(Cl)Cl)C2(Cl)C(Cl)=C(Cl)C1(Cl)C2(Cl)Cl (stereo not given) | 97.5% (inactive)

Structure (SMILES) | growth
CC(=O)O.[In] | 105% (inactive)
CCC1(CC)C(OC)NC(Br)=C(C#N)C1(C#N)C(N)=O (stereo not given) | 104% (inactive)
O=C(Nn1cnc2ccccc21)N1CCCC1 | 96.5% (inactive)
CCCCCCCCCCCCCCCCNC(=S)N/N=C/c1ccc(OC)cc1 | 104% (inactive)
O=C(/C=C/c1ccc(Cl)cc1)c1ccc(Cl)cc1 | 101% (inactive)
COc1cccc2c1nc1cccc(OC)c1[n+]2[O-] | 32.9% (inactive)
O=C(O)/C(Br)=C/c1c[nH]c2ccc(Br)cc12 | 121% (inactive)
O=C(CCl)c1ccc2c(c1)CCCC2 | 83.5% (inactive)
CC(O)c1cc[cH-]c1.[Fe+2].c1cc[cH-]c1 (stereo not given) | 95.5% (inactive)
COc1ccc(C2C3(C#N)C(N)=NC(=C(C#N)C#N)C23C#N)cc1OC (stereo not given) | 93.3% (inactive)
CCN(CC)C(=O)C1(C)CCCC2(C)c3cc(OC(C)=O)ccc3CCC12 (stereo not given) | 95.4% (inactive)
CCCCCCCCCc1cc[n+](CC(=O)c2ccc([N+](=O)[O-])cc2)cc1 | 15.2% (inactive)
Cn1c2c(cc(S(=O)(=O)c3ccccc3)c1=O)CCc1c-2cnn1-c1ccc(Cl)cc1 | -13.8% (active)
O=C(Cc1ccccc1[N+](=O)[O-])c1ccc2c(c1)OCO2 | 92.1% (inactive)
COc1ccc(C(=O)N2N=C(c3ccc(Br)cc3)CC2c2cn(-c3ccccc3)nc2-c2ccccc2)cc1 (stereo not given) | 87.7% (inactive)
Nc1ccc(S(=O)(=O)Nc2cc(F)cc(F)c2)cc1 | 88.1% (inactive)
COC(=O)c1ccc2[nH]c(O)c(C(=Nc3ccc(N(C)C(=O)CN4CCN(C)CC4)cc3)c3ccc(N)cc3)c2c1 | 81.5% (inactive)
O=C1c2cc([N+](=O)[O-])ccc2-c2cc(Cl)c(NC(=O)C(F)(F)F)cc21 | 108% (inactive)
CCCCCCCCCCCCCCCCNC(=S)N/N=C/c1ccc(O)cc1O | 83.5% (inactive)
CN1C(=O)C(=Cc2coc3ccc(Br)cc3c2=O)C(=O)N(C)C1=O | 106% (inactive)
